Target: thrombin (human, UniProt P00734)
Test: primary screen, binary call; higher = more effect of the substance
Design: screenings were carried out in duplicate in one independent experiment
Conditions: 200 µM; call rule not given here
Description: Protease inhibitory assays were performed in transparent microtiter plates in a final volume of 200 µL with the use of chromogenic substrates. The reaction rates in the absence and in the presence of the inhibitor were measured; screenings were carried out in duplicate in one independent experiment and Ki values were determined in triplicate in two independent experiments.

Row | Compound | Thrombin
1 | Cc1ccc(CCNc2ccccc2)cn1 | 0 (inactive)
2 | N#CCCN1CCc2ccccc21 | 0 (inactive)
3 | O=C1NC(=O)C2(CCc3ccccc32)N1 (stereo not shown) | 0 (inactive)
4 | O=C(c1ccccc1F)N1CCNCC1 | 0 (inactive)
5 | Cc1cc(N)no1 | 0 (inactive)
6 | c1ccc(-c2ccncc2)cc1 | 0 (inactive)
7 | c1ccc2sc(N3CCNCC3)nc2c1 | 0 (inactive)
8 | Oc1cnc(-c2ccccc2)nc1 | 0 (inactive)
9 | NC(=O)N1CCC(C(=O)O)CC1 | 1 (active)
10 | CS(=O)(=O)c1ccc(N2CCNCC2)cc1 | 0 (inactive)
11 | Brc1ccc(-c2ccon2)cc1 | 0 (inactive)
12 | CC(=O)c1ccc2c(c1)CNCC2 | 0 (inactive)
13 | O=C(c1ccccc1)N1CCC(CO)CC1 | 0 (inactive)
14 | O=c1[nH]ncc2c1oc1ccccc12 | 0 (inactive)
15 | O=C(c1ccncc1)N1CCNCC1 | 0 (inactive)
16 | COc1ccc(CN2CCNCC2)cc1F | 0 (inactive)
17 | N[C@H]1c2ccccc2C[C@H]1CO | 0 (inactive)
18 | Cc1cc(-c2ccccc2)n[nH]1 | 0 (inactive)
19 | O=C(O)c1ccc(CN2CCOCC2)cc1 | 0 (inactive)
20 | CC1C(=O)NC(=O)N1c1ccc(Cl)cc1 (stereo not shown) | 0 (inactive)

Row | Compound | Thrombin
21 | CCc1nccn1CC(=O)O | 0 (inactive)
22 | Cn1c(CO)nc2ccccc21 | 0 (inactive)
23 | CC1CCc2sc(C(=O)O)cc2C1 (stereo not shown) | 1 (active)
24 | CN(C)c1cc(CN)ccn1 | 0 (inactive)
25 | Cc1nccn1Cc1cccc(C#N)c1 | 0 (inactive)
26 | CC(=O)c1ccc2c(c1)CCCN2 | 0 (inactive)
27 | N#Cc1ccc(C(=O)N2CCOCC2)cc1 | 0 (inactive)
28 | Fc1ccc(CC2CCCNC2)cc1 (stereo not shown) | 0 (inactive)
29 | Nc1ccc(SC(F)F)cc1 | 0 (inactive)
30 | c1cnc2c(c1)NCCC2 | 0 (inactive)
31 | Cc1ccc(-c2ccc(O)cc2)cc1 | 0 (inactive)
32 | CC1(C)OC(=O)c2cc(Br)c(O)cc2O1 | 0 (inactive)
33 | Cc1ccc(C)n1Cc1ccccc1Cl | 0 (inactive)
34 | Nc1nnc(-c2cccs2)[nH]1 | 1 (active)
35 | COc1ccccc1CC1CCNCC1.Cl | 0 (inactive)
36 | COC(=O)c1c(C)nc(C2CC2)[nH]c1=O | 0 (inactive)
37 | CCCN1C(=O)CC(=O)NC1=S | 0 (inactive)
38 | COc1cccc(NC2=NCCCCC2)c1 | 0 (inactive)
39 | Fc1ccc2c(C3CCNCC3)c[nH]c2c1 | 0 (inactive)
40 | O=C1NC2(CCCC2)Nc2ccccc21 | 0 (inactive)

Source: publication PMC8159961, “Exploring protein hotspots by optimized fragment pharmacophores” (Nature Communications, 2021)
